In experiment [1] the target is Guanine nucleotide-binding protein G(i) subunit alpha-1 (Homo sapiens) (UniProt P63096). Description: qHTS Assay for Inhibitors of RGS12 GoLoco Motif Activity (Green Fluorophore) (AID 879).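 Further: 0% = labeled peptide with Gαi1 and full inhibition = labeled peptide alone without protein; negative values mean loss of peptide binding seen as reduced polarization.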 The procedure, abridged: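 Fluorescence polarization assay: 50 nM Gαi1 with 10 nM FITC-labeled RGS12 GoLoco peptide in 10 mM Tris pH 7.5, 150 mM NaCl, 0.1 mM GDP, 0.05% NP40, 10 min at room temperature with compound.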
Chain of Guanine nucleotide-binding protein G(i) subunit alpha-1 (Homo sapiens) (P63096 whole entry, looked up): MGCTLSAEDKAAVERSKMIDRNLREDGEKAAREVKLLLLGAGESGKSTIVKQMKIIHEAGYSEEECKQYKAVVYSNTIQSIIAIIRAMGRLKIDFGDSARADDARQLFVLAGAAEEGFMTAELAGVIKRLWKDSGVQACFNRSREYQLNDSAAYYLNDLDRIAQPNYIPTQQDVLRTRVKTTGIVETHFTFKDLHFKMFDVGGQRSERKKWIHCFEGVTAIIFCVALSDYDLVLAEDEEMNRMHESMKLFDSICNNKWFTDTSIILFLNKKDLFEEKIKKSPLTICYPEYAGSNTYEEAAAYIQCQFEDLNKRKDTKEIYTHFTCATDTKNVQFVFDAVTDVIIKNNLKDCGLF
(In general: Quantitative high-throughput screening tests each substance at several concentrations.)

In experiment [2] the target is Cytochrome P450 2C9 (Homo sapiens) (UniProt P11712). Description: qHTS Assay for Inhibitors and Substrates of Cytochrome P450 2C9 (AID 883). Further: nearly all actives have a fitted effect of over 60% in size. Further: potency means the concentration at half of the fitted maximal effect. An outline of the steps: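 A luminogenic readout tracked human CYP2C9 (10nM) converting deoxyluciferin (100uM, at KM) in 25mM KPO4 during 60 min at 37C with regenerated NADPH. Values normalized to 57uM sulphaphenazole as complete inhibition.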
Chain of Cytochrome P450 2C9 (Homo sapiens) (P11712 whole entry, looked up): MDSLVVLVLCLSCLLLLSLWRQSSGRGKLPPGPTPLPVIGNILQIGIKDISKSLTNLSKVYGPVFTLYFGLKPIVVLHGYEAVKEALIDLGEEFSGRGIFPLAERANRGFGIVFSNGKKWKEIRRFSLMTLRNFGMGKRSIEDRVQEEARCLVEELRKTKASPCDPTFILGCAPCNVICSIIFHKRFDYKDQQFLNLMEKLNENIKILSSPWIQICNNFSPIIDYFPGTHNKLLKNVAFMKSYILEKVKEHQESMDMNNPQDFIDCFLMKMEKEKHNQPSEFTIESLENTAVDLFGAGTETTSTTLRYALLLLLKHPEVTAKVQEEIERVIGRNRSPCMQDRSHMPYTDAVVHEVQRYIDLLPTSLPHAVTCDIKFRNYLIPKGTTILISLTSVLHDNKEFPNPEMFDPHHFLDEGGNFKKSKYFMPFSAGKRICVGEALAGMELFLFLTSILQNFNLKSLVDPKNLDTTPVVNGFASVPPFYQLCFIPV

Experiment [3] has as its target Cytochrome P450 2D6 (Homo sapiens) (UniProt P10635). The experiment is described as follows: qHTS Assay for Inhibitors and Substrates of Cytochrome P450 2D6 (AID 891). Further: nearly all actives have a fitted effect of over 60% in size. Further: potency means the concentration at half of the fitted maximal effect. The procedure, abridged: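 Human CYP2D6 (5 nM) with 30 uM Luciferin-ME EGE (at Km) in 100 mM KPO4, compound preincubated 10 min, then NADPH regeneration system for 60 min at room temperature. Luciferin read by luminescence; normalized to 1.43 uM quinidine.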

The target in experiment [4] is Cytochrome P450 2C19 (Homo sapiens) (UniProt P33261). Description: qHTS Assay for Inhibitors and Substrates of Cytochrome P450 2C19 (AID 899). Further: nearly all actives have a fitted effect of over 60% in size. Further: potency means the concentration at half of the fitted maximal effect. The procedure, abridged: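 NADPH-dependent conversion of Luciferin-H EGE (10uM, at KM) by 5nM enzyme in 50mM KPO4, 60 min at 37C following 10 min compound preincubation. Stopped with luciferin detection buffer; luminescence read after 20 min.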
Chain of Cytochrome P450 2C19 (Homo sapiens) (P33261 whole entry, looked up): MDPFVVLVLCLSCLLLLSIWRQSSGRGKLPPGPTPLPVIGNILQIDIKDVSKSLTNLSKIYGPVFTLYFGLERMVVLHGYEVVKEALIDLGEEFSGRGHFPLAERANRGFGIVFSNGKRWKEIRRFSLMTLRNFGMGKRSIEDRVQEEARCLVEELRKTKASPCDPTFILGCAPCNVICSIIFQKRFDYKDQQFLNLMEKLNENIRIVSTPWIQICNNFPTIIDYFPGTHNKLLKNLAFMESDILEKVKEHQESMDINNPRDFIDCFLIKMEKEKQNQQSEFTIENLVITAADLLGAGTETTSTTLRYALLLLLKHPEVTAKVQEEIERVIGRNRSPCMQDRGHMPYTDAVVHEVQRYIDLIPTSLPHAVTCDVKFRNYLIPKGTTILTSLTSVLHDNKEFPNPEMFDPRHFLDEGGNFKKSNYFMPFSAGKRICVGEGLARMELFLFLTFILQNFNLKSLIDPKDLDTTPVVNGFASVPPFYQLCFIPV

The nature of experiment [5]: Confirmation and Secondary Assay for Modulators of Hemoglobin Beta Chain Splicing at IVS2 654 locus (AID 910).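 Further: per-well total GFP intensity by laser scanning cytometry after 2-day treatment; % of control where 0% means no effect.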 An outline of the steps: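 HeLa cells stably carrying EGFP interrupted by mutant beta-globin IVS2-654 intron (CMV-driven) were treated with compound for 2 days at 37C; corrected splicing was scored as total peak GFP intensity per well (488 nm excitation, 500-520 nm emission).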

Experiment [6] in a line: qHTS Assay for Identification of Small Molecule Agonists for Thrombopoietin (TPO) Signaling Pathway (AID 917). Further: on the % scale 0 is the no-effect control and ±100 the full control effect. An outline of the steps:
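Murine Ba/F3 cells stably expressing human TPO receptor and a Glycoprotein IIb promoter–luciferase reporter were IL-3-starved overnight, then treated with compounds plus TPO (26 pM final, its EC50) for 24 hrs at 37 C; luminescence was read.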

Experiment [7] is described as follows: Confirmation and Secondary Assay for Modulators of Hemoglobin Beta Chain Splicing at IVS2 705 locus (AID 930).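 Further: HeLa cells stably expressing the EGFP-705 splicing reporter; GFP fluorescence per well restored by corrected splicing of the IVS2-705 intron in EGFP; series mostly up to about 46 µM; % of control where 0% means no effect.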 An outline of the steps: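 First, HeLa EGFP-705 cells are seeded at 500/well in Optimem with 2% FCS and left overnight. Next, compound or DMSO is added for 2 days. Finally wells are laser-scanned and total peak GFP intensity scored.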
Experiment [8] addresses Muscarinic acetylcholine receptor M1 (Rattus norvegicus) (UniProt P08482). The experiment is described as follows: qHTS Assay for Antagonists of Acetylcholine Muscarinic M1 Receptor: Kinetic Measurement of Intracellular Calcium Response (AID 943).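 Further: Fluo-4 calcium signal as peak divided by basal fluorescence over 4 min; series mostly up to about 35 µM; nearly all actives have a fitted effect of over 75% in size.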 The procedure, abridged:
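Rat M1-CHO cells, 2000/well, overnight → Fluo-4 no-wash dye with probenecid, 1 h 37C → compound 10 min, room temp → basal read 6 s → carbachol EC80 (100 nM) → 4 min kinetic read; peak/basal.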

For experiment [9] the target is unchanged. The experiment is described as follows: qHTS Assay for Antagonists of Acetylcholine Muscarinic M1 Receptor: Measurement of IP-One Response (AID 944). Further: nearly all actives have a fitted effect of over 75% in size. The procedure, abridged:
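M1-CHO (rat), 2000 cells/well, overnight recovery; cpd 10 min; carbachol EC80 (200 nM), 30 min, HEPES buffer + 50 mM LiCl pH 7.4; IP-One HTRF, Ex 337, Em 620/665 nm.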

Experiment [10] deals with Cytochrome P450 3A4 (Homo sapiens) (UniProt P08684). The experiment is described as follows: qHTS Assay for Inhibitors and Substrates of Cytochrome P450 3A4 (AID 884). Further: nearly all actives have a fitted effect of over 50% in size. Further: potency means the concentration at half of the fitted maximal effect. An outline of the steps:
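20 nM human CYP3A4 with 25 uM Luciferin-PPXE (at KM) in 200 mM KPO4, preincubated 10 min with compound; NADPH regeneration started a 60 min RT reaction. Luciferin detected by luminescence, normalized to 57 uM ketoconazole as full inhibition.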

The target is the same in experiment [11]. Description: qHTS Assay for Activators of Cytochrome P450 3A4 (AID 885). Further: nearly all actives have a fitted effect of over 65% in size. An outline of the steps:
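Quantitative HTS format: compounds preincubated with 20nM human CYP3A4 and Luciferin-PPXE substrate at KM, reaction started by NADPH regeneration, stopped after 60 min, luciferase luminescence read 20 min later.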

Experiment [12] in a line: qHTS Assay for Identification of Small Molecule Antagonists for NFkB Signaling Pathway (AID 895; active means well fitted inhibition curve with a large enough effect in the signal ratio, with a control signal flat, not every such curve was filed as active; the % refers to the signal ratio; further: potency means the concentration at half of the fitted maximal effect). An outline of the steps:
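NFkB-bla ME-180 cervical carcinoma cells with beta-lactamase reporter under NFkB response element; compounds added, then TNF alpha at 10 pM final (EC50), 5 h at 37 C. LiveBLAzer substrate 2 h, room temperature; emission 460/530 nm at 405 nm excitation.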

Experiment [13] can be described thus: Cellular Toxicity (caspase-3) H-4-II-E (AID 663).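 Further: cells exposed to compound for 16 hr before readout; 0% = DMSO basal and 100% = 100 µM tamoxifen.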 The procedure, abridged: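 Luminescence from caspase-cleaved aminoluciferin substrate, read 20 min after reagent addition, reports caspase 3/7 activation in rat H-4-II-E cells after 16 hr compound exposure. Normalized to DMSO (basal) and 100 uM tamoxifen (100%); AC50 from Hill fits.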
Experiment [14] can be described thus: Cellular Toxicity (caspase-3) Hek293 (AID 664).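 Further: cells exposed to compound for 16 h at 37 °C before readout.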 An outline of the steps:
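Cells plated, 5 hr at 37 °C; compounds added; 16 hr at 37 °C; Caspase-Glo 3/7 reagent, 20 min RT; luminescence read. Activation expressed relative to DMSO and 100 uM tamoxifen, AC50 by Hill model.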

Experiment [15] can be described thus: Cellular Toxicity (caspase-3) N2a (AID 665).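 Further: compound exposure lasted 16 h at 37 °C before readout.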 The procedure, abridged: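 N2a cells, 1500/well, 5 h settle at 37 °C; cpd 16 h, 37 °C; Caspase-Glo 3/7, 1 h RT; luminescence. Norm: DMSO = 0, 10 uM staurosporine = 100%. AC50, Hill fit.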
Experiment [16] can be described thus: Cellular Toxicity (caspase-3) NIH 3T3 (AID 666).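 Further: 0% = DMSO basal and 100% = 100 µM tamoxifen stimulation.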 The procedure, abridged: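 Luminescence from aminoluciferin released by caspase-3/7 cleavage of a peptide substrate served as read-out. Mouse fibroblast NIH 3T3 cells were exposed to compounds over a concentration range for 16 hours, and AC50 values came from standard Hill modelling.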
The nature of experiment [17]: Cellular Toxicity (caspase-3) Renal Proximal Tubule (AID 667).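 Further: cells exposed to compound for 16 hours at 37 °C before detection; 0% = DMSO basal and 100% = 10 µM staurosporine.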 The procedure, abridged: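 Primary rat proximal tubule cells, 1000/well, 5 h plating at 37 °C, then compound 16 h at 37 °C. Caspase-Glo 3/7 reagent, 1 h RT, luminescence. Normalized to DMSO (basal) and 10 uM staurosporine (100%); Hill-fit AC50.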
Experiment [18] is described as follows: qHTS Assay for Identification of Small Molecule Agonists for Hypoxia Response Element Signaling Pathway (AID 914; active means well fitted activation curve with a large enough effect in the signal ratio, with a control signal flat, not every such curve was filed as active; the % refers to the signal ratio; further: % of control where 0% means no effect). To be noted: ME-180 (cervical carcinoma) HRE-bla reporter, beta-lactamase ratio, CoCl2, 17 h; activation: stronger effect = higher value. The procedure, abridged:
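Positive modulation of EC50 CoCl2-induced hypoxia response element signaling is measured in ME-180 cells with a beta-lactamase reporter. Compounds are titrated, incubation runs 17 hours, and %Activity derives from the blue/green ratio.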

Experiment [19] in a line: Cell Viability - LYMP2-001 (AID 921).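 Further: series mostly up to about 92 µM; 0% = DMSO only and full inhibition = tetraoctylammonium bromide control wells; nearly all actives have a fitted effect of over 70% in size.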 The procedure, abridged:
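Human lymphoblastoid cells (Coriell), 2500 per well, were preincubated 5 hr at 37 C, then exposed to compounds in complete medium for 24 hr at 37 C. Cellular ATP was read by CellTiter-Glo luminescence; AC50 from Hill fits of concentration-response data.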

“And” between values parts separate entries of the source, which are not always exact repeats. Equal values may be shown once. A number with no mark means an inactive call. Records with an inconclusive call do not appear. The source made the active and inactive calls. Unless noted, the call rests on the fitted dose curve; in most records, active means well fitted curve in the direction sought with a large enough effect; inconclusive means small, poorly fitted or top-dose-only effect, or another doubt; inactive means no such curve, though single readings can be large; an effect the other way counts as inactive or inconclusive.

Chain of Cytochrome P450 3A4 (Homo sapiens) (P08684 whole entry, looked up): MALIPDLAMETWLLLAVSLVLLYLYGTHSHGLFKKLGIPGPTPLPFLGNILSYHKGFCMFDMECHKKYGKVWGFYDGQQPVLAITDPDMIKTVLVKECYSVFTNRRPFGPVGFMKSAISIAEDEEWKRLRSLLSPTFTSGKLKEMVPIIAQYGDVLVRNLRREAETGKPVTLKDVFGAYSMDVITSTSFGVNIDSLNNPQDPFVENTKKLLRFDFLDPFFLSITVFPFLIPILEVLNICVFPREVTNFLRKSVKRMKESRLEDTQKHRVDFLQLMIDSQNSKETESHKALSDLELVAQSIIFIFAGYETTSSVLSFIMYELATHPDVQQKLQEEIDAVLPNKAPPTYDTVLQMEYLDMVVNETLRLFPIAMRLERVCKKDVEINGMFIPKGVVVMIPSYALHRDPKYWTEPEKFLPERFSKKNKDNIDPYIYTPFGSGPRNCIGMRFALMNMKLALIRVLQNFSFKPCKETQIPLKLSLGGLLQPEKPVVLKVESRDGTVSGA
Chain of Muscarinic acetylcholine receptor M1 (Rattus norvegicus) (P08482 whole entry, looked up): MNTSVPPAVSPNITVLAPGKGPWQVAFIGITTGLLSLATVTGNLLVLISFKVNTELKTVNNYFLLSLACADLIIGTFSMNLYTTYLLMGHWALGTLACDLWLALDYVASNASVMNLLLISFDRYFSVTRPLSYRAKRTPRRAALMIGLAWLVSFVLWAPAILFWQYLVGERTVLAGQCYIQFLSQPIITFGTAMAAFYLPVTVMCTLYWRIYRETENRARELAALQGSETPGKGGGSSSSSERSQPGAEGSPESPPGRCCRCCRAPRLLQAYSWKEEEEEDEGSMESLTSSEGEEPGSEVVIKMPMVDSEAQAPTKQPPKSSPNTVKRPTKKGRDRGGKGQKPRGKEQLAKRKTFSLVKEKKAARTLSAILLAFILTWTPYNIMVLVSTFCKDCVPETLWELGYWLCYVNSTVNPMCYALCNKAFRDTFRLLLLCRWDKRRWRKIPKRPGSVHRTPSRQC
Chain of Cytochrome P450 2D6 (Homo sapiens) (P10635 whole entry, looked up): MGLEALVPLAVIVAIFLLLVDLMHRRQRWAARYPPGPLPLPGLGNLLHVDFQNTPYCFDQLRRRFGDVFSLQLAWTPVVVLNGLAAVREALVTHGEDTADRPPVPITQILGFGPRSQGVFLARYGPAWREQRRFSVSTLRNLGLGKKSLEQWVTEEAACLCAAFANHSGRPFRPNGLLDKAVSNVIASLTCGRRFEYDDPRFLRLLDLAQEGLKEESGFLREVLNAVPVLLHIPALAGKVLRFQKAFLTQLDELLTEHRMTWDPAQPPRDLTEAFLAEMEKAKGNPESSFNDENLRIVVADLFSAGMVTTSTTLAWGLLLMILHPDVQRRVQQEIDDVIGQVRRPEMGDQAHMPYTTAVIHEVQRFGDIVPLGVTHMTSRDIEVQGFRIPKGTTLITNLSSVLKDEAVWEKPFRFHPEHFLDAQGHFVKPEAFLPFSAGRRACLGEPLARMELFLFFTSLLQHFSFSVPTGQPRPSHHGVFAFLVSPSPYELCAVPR

Take `N=c1nc(N2CCCCC2)cc(N)n1O`: the outcome in experiment [1] and in experiment [6] was inactive. Besides, the Potency result in experiment [2], in experiment [3], in experiment [4], in experiment [5], in [7] and in experiment [8] was “inactive” in each case. Also, the Potency entry in [9] was “inactive”.
Take `CC(C)(Sc1ccc(CCN(CCCCC2CCCCC2)C(=O)NC2CCCCC2)cc1)C(=O)O`: the result in [1], in experiment [11] and in experiment [6] was inactive. In addition, the Potency was 31.6 µM (active) in experiment [2], 3.98 µM (active) in experiment [10] and 14.1 µM (active) in [12]. Further, the Potency entry in [3], in experiment [4], in experiment [8] and in experiment [9] was “inactive” each time.
For `NS(=O)(=O)c1cc2c(cc1Cl)NC=NS2(=O)=O`, the outcome in experiment [13], in experiment [14], in [15], in [16], in [17] and in [1] was inactive. For the same compound, in experiment [6], the call was inactive. Also, the Potency entry in experiment [5], in experiment [19] and in [7] was “inactive” throughout. In addition, in experiment [18], the activation is 13.9% and 2.11% and -1.51%.
For `Clc1cccc(Cl)c1NC1=NCCN1`, the result in [1] and in experiment [6] was inactive. The Potency in experiment [2] is 7.94 µM (active); in [4] it was 5.01 µM (active).
Regarding `Nc1nc2c(ncn2COCCO)c(=O)[nH]1`, the call in [1] and in experiment [6] was inactive. For the same compound, the Potency entry in [10] and in [7] was “inactive” throughout.
Turning to `CCOC(=O)C1=C[C@@]2(CC)CCCN3CCc4c(n1c1ccccc41)[C@H]32`, the compound was called inactive in [1], in [11] and in [6]. For the same compound, the Potency entry in experiment [2], in experiment [4] and in experiment [9] was “inactive” throughout. Further, the Potency in experiment [3] is 39.8 µM (active) and 6.31 µM (active).
Turning to `C[C@]12CCC(=O)C=C1CC[C@@H]1[C@@H]2[C@@H](O)C[C@@]2(C)[C@H]1CC[C@]2(O)C(=O)CO`, the call in [1], in experiment [11] and in [6] was inactive. Besides, in experiment [12], the Potency was 0.0141 µM (active). In addition, the Potency entry in experiment [9] was “inactive”.
For `N[C@@H]1CONC1=O`, the compound was called inactive in experiment [1], in experiment [11] and in experiment [6]. For the same compound, the Potency entry in [2] is “inactive”.
Regarding `CC(C)NCC(O)COc1ccc(COCCOC(C)C)cc1` (centres undefined), the compound was classed as inactive in experiment [1] and in experiment [6]. For the same compound, the Potency entry in experiment [10] and in [9] was “inactive” in each case.
As for `Cc1ccc(N(CC2=NCCN2)c2cccc(O)c2)cc1`, the outcome in experiment [1] and in experiment [6] was inactive. Besides, the Potency in experiment [3] was 3.16 µM (active) and 794 nM (active). Besides, the Potency result in experiment [5], in experiment [7] and in [9] was “inactive” in each case.

These data come from PubChem BioAssay (NCATS).
